The values that follow come from the supplement of paper PMC12632987.

The chains are these.
B1: GBRAP_150_3934 (protein)
chain: DLEELLLLAESVADLLDLALNEGIDRLKALKRAQELLKDLIKEADEELKEIAKKAQELIKKAIKLEEEGGEEKEIKKLLKKAQELAKELAKELEKKIEEE
B2: GBRAP_11_2819 (protein)
chain: MDEVVKELIEVLKKLAEAADKYLKEDVGDEELLKKIEELAKKALELAKKLNDPAVIREAQAILDTVEEAKKDPANREQYVANARAGARTLLANLEEEAEE
B3: GBRAP_35_5522 (protein)
chain: DSDTLTVEMLVATIEDLTLAVPDMDVETAVQIATQLIKAAEELAKDIKNNVEGLKKLRDALAKLRDALEKHYGDDPLAQQVIAQIDKLIAEIDKMIKEAK
B4: GBRAP_95_7082 (protein)
chain: EEDLETLEDLAQTAIDLYEAGFEEQAARAAKAAAEELEELGYKVADKELLTKLLTYAADLAPKYFDEEEIERWLKIAEATGAPQSIIDALRAALAAKKAA
B5: GBRAP_125_2963 (protein)
chain: SEEEDLKALATLAKALGFDEDDVAEAVELARKFGIKNTVIALFLAEGYEEVAELVEKLTEEEVREVLKELAKEIEANPDLTPEEVVELAKKLLEKKIAKK
B6: GBRAP_39_5686 (protein)
chain: EEEEENEDVVSYLEGLAAKYLYETGKSLEEAFEEAKKILLKLAEEHPELKELIEKLIELAEKKGEEAKLALIGIAVLVKQGTPLEEIKENIEKVIAYFES
B7: GBRAP_39_5685 (protein)
chain: EEEEEDENVVSYLEGLAAARLYETGKSLEELFEEAKKILKALAKEEPELKELIEELIELAEKKGDEAKLALIGIAVLVEEGTPLEEIKENIEKVINYFKK
B8: GBRAP_125_3124 (protein)
chain: AEAQALADLAAVLKALGFDDEDVAEAVELAAAHSIRGTLYAALLALGDEEGADLVAKLTEEQTKEVVAAVNAWLKAHPDATPEEVKEKLLALLKEAVAAS
B9: GBRAP_160_4816 (protein)
chain: MEKVEELLKEAEEDLLDTAEASKDLPIEDRAALLRAEGYTSILELKEELNLSDETEDKLVAIVDELVARLLANPDLTPEEVLALVKEAYEKMKKIVLEEA
B10: GBRAP_11_2768 (protein)
chain: KKEELKKAAELAEKAAKTVEKLLKEGVDNEELLKEIEELLKELKKLTEKYGNEDMKKLVKIAEELLEEIKKDPENAEEYAKELKATLDVLAGQYLLEAEE
B11: GBRAP_128_3156 (protein)
chain: SVEEVRKKTRELLEKIKESDDETARELARELFELIGTLSPEEAEAAVEVILERLPELSEEKLEILADVAREMMPKYDPYKANLLAEVEVEALNEAEELEE
B12: GBRAP_160_4781 (protein)
chain: SEKKEKLKKAIEEAAKEIKEAIDTESPEQVLTVVRGEGGDILQEAEELGIDNEEALEGLDKGIKELEAAMKAAADASPEEKKAIVDKAKEKMIETLDKLT
B13: GBRAP_52_5905 (protein)
chain: MRARLRADLEEIIAAVRAGDLEAARAKARELAETYDDEELELAAEELAALVLEAPREDLPAWWRTAEIIAEALEEAGRDEVLADLVLSRTAAAIHEVLQR
B14: GBRAP_184_5056 (protein)
chain: MIHEKVIKAETLEELEEKLEELEEELKDFKGELIVHVEIPEFTEEMIELIIERLKRILENGYVSSVTLGLDGKMSEEVVDLAIKLADEAGIKLVIALEEE
B15: GBRAP_14_3829 (protein)
chain: MEEIEAVIEEAREDLIELFEEIVPEKAEELAEAVEEVFEELKRRIKETGNVEEAIEEARERLKEEAKKILADEPEEIRNLVLAAIDIEFAELEEEIEELL
B16: GBRAP_160_4075 (protein)
chain: SKETEELKKEIKEIAEEAIEFIKESNLENQIAIAEMMAGDILMLVFEAPFISDEDEERIDKILDKYVELLKENKDWSLEEKEEIIKEMAEEVIKEVEKAS
B17: GBRAP_11_2853 (protein)
chain: KKEKLKEIAELAEEAIKLLEELLKKGVDDEELQKKILEKLKELLELVKKYLDEADVKLAEYALESFEKSLKDPENAEEYVNEALAFLRVLLGNVLLEIDE
B18: GBRAP_78_6627 (protein)
chain: EVEELLEKALEKVEEAAKLATKIPSEKAIDILDELIDAFEYLEEAIEEGGDLEKIEKALKELKKALELIKEQNDPKLEPLKKEVEEAIKLLEKAKKKIKE
B19: GBRAP_177_5010 (protein)
chain: SRLAEIEAAADDPEALLALVAATDLRELSREELLALLRALARAIAREGPRPELLEAAVRVAVALITDHGVSLAEVVAILIEHADPDTVEEVVERVAERLA

Whole data set: some 4,500 sequences, median “median log2 fold change of GCK-ALFA target abundance (FLAG IP / Myc IP barcode read proportion)” near 0.078, cut for the lowest 2% near -0.6. The entries come from a sample that favours the lowest values as a whole.

The target of this experiment is GABARAP, O95166. In words: median log2 fold change of GCK-ALFA target abundance (FLAG IP / Myc IP barcode read proportion) (log2 ratio); each designed protein is fused to an ALFA-tag nanobody in HEK293 cells to bring the named protein to FLAG-tagged glucokinase (GCK); Myc marks an untargeted standard; higher = target protein stabilised (more abundant). As to conditions: target protein: 3xFLAG-MCP-GCK-ALFA reporter; HEK293 landing pad (RPLP). The procedure, abridged: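 Binders fused to an ALFA nanobody were recombined as a library into HEK293 landing-pad cells, which were induced with 2 μg mL^−1 doxycycline and then transfected to express a FLAG-tagged target and a Myc-tagged standard. After 48 h, circular RNA barcodes recovered by anti-FLAG and anti-Myc immunoprecipitation of lysates were reverse transcribed, amplified and sequenced. Each binder's target abundance is the median log2 ratio of FLAG to Myc barcode read proportions, from barcodes present at ≥10^−7 in both replicates, binders carrying ≥3 barcodes per replicate, a 10^−6 pseudocount and pooled replicates.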
GABARAP, O95166, sequence (O95166 whole entry, the tested form may be a part): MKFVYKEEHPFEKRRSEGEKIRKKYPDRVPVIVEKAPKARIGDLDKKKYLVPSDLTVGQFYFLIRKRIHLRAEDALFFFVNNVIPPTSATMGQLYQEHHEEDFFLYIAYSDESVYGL
As for B1, the “median log2 fold change” value amounted to 0.0862.

For the molecule B2, the “median log2 fold change” value came out at 0.324.

As to B3, the “median log2 fold change” value was -0.0356.

As for B4, the “median log2 fold change” value came to 0.268.

With B5, the “median log2 fold change” value was -0.725.

For the molecule B6, the “median log2 fold change” value worked out at 0.293.

For the molecule B7, the “median log2 fold change” value is -0.604.

Regarding B8, the “median log2 fold change” value was -0.452.

With B9, the “median log2 fold change” value is 0.0572.

B10: the “median log2 fold change” value was determined as 0.117.

Turning to B11, the “median log2 fold change” value is -0.269.

On to B12, for which the “median log2 fold change” value was 0.333.

In the case of B13, the “median log2 fold change” value is -0.658.

Take B14: the “median log2 fold change” value is 0.234.

In the case of B15, the “median log2 fold change” value is -0.798.

On to B16, for which the “median log2 fold change” value was -0.29.

For the molecule B17, the “median log2 fold change” value was determined as 0.174.

For the molecule B18, the “median log2 fold change” value is -0.061.

Regarding B19, the “median log2 fold change” value came to 0.0662.
